Here are results for 40 compounds from PubChem BioAssay (NCI).

Molecules are shown by their SMILES. The panel holds about 83,000 compounds, 20% with a hit somewhere; the sample as a whole holds those more often.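 The endpoint reported here, percent growth, reads 100 for growth as untreated, 0 for no net growth and -100 for all cells dead.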 Values without a mark were called inactive. Activity calls are given as the source filed them.

The assay has as its system SK-OV-3 ovarian. Nature of the assay: NCI-60 one-dose screen, 48 h (100 = growth as untreated, 0 = no growth, -100 = all killed). To be noted: 10 µM unless noted. How it is done: Growth inhibition of the SK-OV-3 human tumor cell line is measured as a screen for anti-cancer activity. Cells are grown in 96 well plates and exposed to the test compound for 48 hours. Compounds are tested at a single concentration, which is 10^-5 M for most compounds. The reported endpoint is percent growth (GI% or GIPRCNT), where numbers from 0 - 100% represent growth inhibition, and numbers from -100% - 0 represent cell death. For example, a value of 40 represents 60% growth inhibition. A value of 0 means no net growth occurred over the course of the experiment. A value of -40 indicates 40% of cells at the beginning of the experiment died by the end of the experiment. A value of -100 means all cells are dead at the end of the experiment.
NCI-60 Human Tumor Cell Lines Screen was performed using the standard one-dose NCI protocol, which is described in more detail at https://dtp.cancer.gov/discovery_development/nci-60/default.htm.
Compounds with GIPRCNT values below 10 were considered active. Activity score was based on GIPRCNT using the following formula: […]
Score is 0 for GIPRCNT values of 100 or above, 50 for GIPRCNT values of 0, and 100 for GIPRCNT values of -100.
For the compound `CC(C)c1ccc(C(=O)OCCCl)cc1`, the growth is 101%.
With `O=c1cc(C(F)(F)F)[nH]c(=S)[nH]1`, the growth is 99.9%.
The same measure for `CCOP(=O)(NC(c1ccccc1)c1ccccc1)OCC`: 107%; for `O=C(N/N=C\c1ccc(Cl)cc1Cl)c1ccncc1`: 117%.
Take `CCCc1cccc(CCC)c1NC(=O)Nc1cc(Cl)cc(Cl)c1`: the growth was 101%.
As for `CCOC(=O)/C(C)=C\c1ccc(OC)c(OC)c1`, the growth was 103%.
In the case of `COC(=O)c1ccccc1C(=O)c1c(C)cc(C)cc1C`, the growth was 102%.
The same measure for `CC(c1ccccc1)N(C)C` (stereo not given): 103%; for `CCCCCC(=O)OCCC1CCCCC1`: 106%; for `NC(CCl)=NCC12CC3CC(CC(C3)C1)C2`: 24.2%.
On to `Oc1ccc(N=Cc2ccc(OCc3ccccc3)cc2)cc1`, for which the growth is 112%.
For `ClCc1cccc2c(CCl)cccc12` the value was 83%; for `Cc1cc(Cc2ccccc2)c(O)c(Cc2ccccc2)c1`, 102%; for `Cc1ccc2nc(N)nnc2c1`, 93.7%.
For `CSCCC(NC(=O)C(Cl)Cl)C(=O)O` (stereo not given) the value was 85.6%; for `CC(=O)OCC1OC(n2cnc3c(=S)nc(N)[nH]c32)C(OC(C)=O)C1OC(C)=O` (stereo not given), 50.1%.
The same measure for `Nc1ccn(C2OC(CO)C(O)C2F)c(=O)n1` (stereo not given): 103%; for `C=CCc1cc(OC)c(OC)c(OC)c1`: 114%.
Consider `O=S(=O)(O)c1ccc(O)c(C2CCCCC2)c1`, for which the growth is 97.1%.
The same measure for `Nc1ncc([N+](=O)[O-])cn1`: 106%; for `CSc1nc2[nH]ncc2c(=O)[nH]1`: 107%.
The same measure for `C=CCNC(=S)N/C=C(/C(=O)c1ccccc1)c1ccccc1`: 110%; for `CCCCCCCCCCC(=O)CCCCCCCCCC`: 92.1%.
As to `CC(C)N(CCCC#N)C(C)C`, the growth was 110%.
For `C[C@H](CCC[C@H](C)OS(=O)(=O)c1ccccc1)OS(=O)(=O)c1ccccc1` the value was 101%; for `N#Cc1ccc(OC(=O)Nc2cc(Cl)cc(Cl)c2)cc1`, -6.95% [100 µM] (active).
The same measure for `CN(C)CCOC(=O)Nc1ccc(Cc2ccc(NC(=O)OCCN(C)C)cc2)cc1`: 137% [100 µM]; for `N=C(N)c1nn(C2OC(CO)C(O)C2O)c2nc[nH]c(=O)c12` (stereo not given): -15.7% (active).
The same measure for `CC(=O)Oc1c(Cl)cccc1-c1ccccc1`: 104%; for `O=CNCCc1ccccc1`: 97%.
Take `O=C(CC(CC(=O)c1ccccc1)c1ccccn1)c1ccccc1`: the growth is 104%.
For `CC(=O)NNC(=S)/N=C\C(C(=O)c1ccccc1)=C(/O)c1ccccc1` the value was 91.8%; for `CCOC(=O)CNC`, 106%; for `CC(=O)c1cccs1`, 99%.
For `NC(=O)NCCO` the value was 110%; for `CCC12OC(COc3ccccc3)CN1CCN2c1ccccc1` (stereo not given), 106% [100 µM]; for `ClCC(Cl)[C@@H]1CC2C=CC1C2` (stereo not given in full), 111%.
For `Cc1[nH]n(-c2ccccc2)c(=O)c1C=NC(=S)C(N)=S` the value was 96%.
As to `O=C(c1ccccc1)c1ccc(-c2ccc(O)cc2)cc1`, the growth was 93.4%.
For `C=CCOc1ccc(Cl)cc1Cl` the value was 118%.
